Results filed as inconclusive are left out. Values without a mark were called inactive. The call rests on the fitted dose curve; in most records, active means well fitted curve in either direction with a large enough effect (not every such curve was filed as active); inconclusive means small, poorly fitted or top-dose-only effect, or another doubt; inactive means flat fitted curve, though single readings scatter.
Assay: Stat Signaling Pathway (AID 446)
Conditions: ME-180 (cervical carcinoma) SIE beta-lactamase reporter, IL-6 stimulated, 5 h; series mostly up to 7.69 µM; activity, negative = inhibition: at the top concentration
Method: NCGC Assay Overview: The IL-6/STAT signaling pathway was assayed in ME-180 cervical carcinoma cells by a beta-lactamase reporter gene controlled by a STAT Inducible Element (SIE). This reporter is induced by IL-6 at 40 pM AC50 and inhibited by the pan JAK inhibitor, 2-(1,1-Dimethylethyl)-9-fluoro-3,6-dihydro-7H-benz[h]-imidaz[4,5-f]isoquinolin-7-one, at approximately 10 nM AC50. Plated cells were incubated overnight and on the following day, stimulated with 40 pM IL-6 for 5 hrs. The assay was screened at the AC50 of IL-6 activation to identify both inhibitors and activators of IL-6/STAT signaling.
NCGC Assay Protocol Summary: Cells were trypsinized, washed in assay medium (AM, OPTI MEM with 0.5% fetal bovine serum, 0.1 mM nonessential amino acids, 1 mM sodium pyruvate, 10mM HEPES pH 7.3, 100U/ml penicillin, and 100 ug/ml streptomycin) and suspended at 6 x 10e5/ml in AM. Approximately […] cells in 5 uL/well was dispensed into 1536 well plates and the cells were incubated overnight at 37 C. 23 nL of compound were delivered by a pin tool and 1 uL of IL-6 (40 pM final concentration in AM) was added. After centrifugation at 1000 rpm for less than a minute, plates were incubated at 37C for 5 hrs. One uL of detector mix (LiveBLAzerTM, Invitrogen) was added, the plates incubated at room temperature for 2.5 hrs, and fluorescence intensity at 460 and 530 nm emission was measured at 405 nm excitation by an Envision (Perkin Elmer) or Safire II (Tecan). Data were normalized by GeneData to the controls for AC90 stimulation (300 pM IL-6) and to AC90 inhibition (125 nM Jak inhibitor, 40 pM IL-6 in AM).
On the % scale 0 is the no-effect control and ±100 the full control effect.

| Structure (SMILES) | activity, negative = inhibition |
| --- | --- |
| O=C(/C=N/O)NCCCN1CCOCC1 | 2.29% [at 17.2 µM] |
| COc1ccc(Oc2ncc3nc(CCc4ccccc4)c(=O)n(CCC#N)c3n2)cc1 | -4.43% |
| NS(=O)(=O)c1ccc(N=Nc2c[nH]c(=O)c(O)c2)cc1 | 3.86% |
| N#Cc1ccccc1-c1ccc2ncnc(NCc3cccnc3)c2c1 | 0.971% |
| COc1ccc(Oc2ncc3nc(-c4ccc(F)cc4)c(=O)n(C[C@H]4CCCO4)c3n2)cc1 | -16.7% |
| O=c1cnc2cnc(OCc3ccccc3)nc2n1CCc1ccccc1 | 1.63% |
| CCC(C)n1ncn(-c2ccc(N3CCN(c4ccc(OCC5COC(Cn6cncn6)(c6ccc(Cl)cc6Cl)O5)cc4)CC3)cc2)c1=O (stereo not given) | -19.5% [at 17.2 µM] |
| Clc1ccccc1NN(Cc1ccncc1)c1ccccc1Cl | -4.97% |
| COc1ncc2nc(CCc3ccccc3)c(=O)n(-c3ccccc3)c2n1 | -9.31% |
| COc1ccccc1CNc1ncnc2ccc(-c3cccc(NS(C)(=O)=O)c3)cc12 | -15.3% |
| COc1ncc2nc(-c3cccs3)c(=O)n(CCC#N)c2n1 | 13.6% |
| COC(=O)c1cc(Br)c(=O)n(Cc2ccc3c(c2)OCO3)c1 | -3.91% [at 17.2 µM] |
| Cc1ccccc1-c1nc(Nc2ccncc2)c2ccccc2n1 | 7.98% |
| COc1ccc2[nH]cc(CCNc3ncncc3-c3ccccc3OC)c2c1 | -11.6% |
| COc1ccccc1CNc1nc(-c2ccc(C(=O)N(C)C)cc2)nc2ccccc12 | -28.6% |
| CN(Cc1ccco1)c1nc(-c2ccccc2C(F)(F)F)nc2ccccc12 | 12.6% |
| CCNc1ncc2ncc(=O)n(Cc3cccc(OC)c3)c2n1 | -21% |
| CN(C)c1ncnc2ccc(-c3cccc(NS(C)(=O)=O)c3)cc12 | -17.4% |
| CN(C)c1nc(-c2cccc(NS(C)(=O)=O)c2)nc2ccccc12 | 5.62% |
| COc1ccc(CNc2cc(-c3cccc(NS(C)(=O)=O)c3)ncn2)c(OC)c1 | -22.4% |

| Structure (SMILES) | activity, negative = inhibition |
| --- | --- |
| COCCn1c(=O)c(-c2ccc(F)cc2)nc2cnc(Oc3ccccc3)nc21 | -9.94% |
| COc1ccc(-n2c(=O)c(CCc3ccccc3)nc3cnc(OC)nc32)cc1 | -9.77% |
| COc1ccccc1-c1nc(Nc2ccncc2)c2ccccc2n1 | 3.46% |
| CCc1c(C)c(C#N)c2nc3ccccc3n2c1-n1nc(C)cc1C | -3.69% [at 17.2 µM] |
| COc1ccccc1CNc1ccnc(-c2cccnc2)n1 | -11% |
| COCCn1c(=O)c(CCc2ccccc2)nc2cnc(OCc3ccccc3)nc21 | -2.76% |
| COc1ccc2[nH]cc(CCNc3cc(-c4ccccc4OC)ncn3)c2c1 | -19.5% |
| CCOc1ccc2nc3cc(N=Nc4ccc(N)nc4N)ccc3c(N)c2c1 | 20.5% |
| Cc1cccc(CNc2ncncc2-c2ccccc2C)c1 | -12.5% |
| COc1ccc2[nH]cc(CCNc3ncnc4ccc(-c5ccoc5)cc34)c2c1 | -19.4% |
| O=S(=O)(O)C1CCNCC1 | -6.13% [at 38 µM] |
| CCNc1ncc2nc(C)c(=O)n(CCc3ccccc3)c2n1 | -6.86% |
| Cc1nc2cnc(N3CCN(C)CC3)nc2n(CCc2ccccc2)c1=O | -12.6% |
| Cc1ccc(SCc2nnc(N)s2)cc1 | 10.8% [at 17.2 µM] |
| COc1ccc2[nH]cc(CCNc3ncncc3-c3ccccc3C)c2c1 | -8.33% |
| Cc1nc2cnc(OCc3ccccc3)nc2n(CCc2ccccc2)c1=O | -1.03% |
| CN(C)c1ccc(-c2cncnc2NCCc2cnc[nH]2)cc1 | -11.7% |
| O=C(c1ccco1)N1CCC2(CC1)CN(c1cccc(-c3ccccc3)c1)C2 | -22.8% |
| COc1ccccc1CNc1ncncc1-c1ccccc1Cl | -5.04% |
| COc1ccc(Oc2ncc3nc(C)c(=O)n(Cc4cccs4)c3n2)cc1 | -5.53% |

Reference: PubChem BioAssay (NCATS)
